In PubChem BioAssay AID2716 (Broad Institute, 2010):
Screen size: about 320,000 compounds; about 3,300 (1%) were called active.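 Rule for the calls: active = every valid replicate shows activation above 250% relative to neutral control wells; inactive = the rest, any valid replicate at or below 250%.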 Many of the other results were omitted from the sample, so actives are more common in it than they were.

Assay: restored growth of temperature-sensitive Mot1-301 yeast – S. cerevisiae, ATP luminescence, 38.5C, SUMOylation pathway inhibitor project, primary screen (AID 2716);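 note: OY570 slx delta 5 strain wells were the positive control but not used for scaling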
Conditions: S. cerevisiae Mot1-301 growth rescue, at 18.8 µM, stronger effect = higher value, percent above DMSO median, 100 means doubled

SMILES | growth rescue
Nc1c(-c2cccc(Cl)c2)cnn1-c1cccc([N+](=O)[O-])c1 | 0.816% (inactive)
CCN(CC)CCCNC(=O)c1cc2c(=O)[nH]c3ccc(C)cc3c2s1 | 6.48% (inactive)
CCc1ccc(S(=O)(=O)N/N=C\c2ccc([N+](=O)[O-])o2)cc1 | -9.87% (inactive)
O=C(CNC(=O)c1ccco1)NNC(=O)c1ccc(Br)cc1 | 19.3% (inactive)
O=C(NCc1ccccc1Cl)C(=O)NCC1CCCN1S(=O)(=O)c1cccs1 (centres undefined) | 454% (active)
NNC(=O)CNC(c1ccccc1)c1cc(Cl)ccc1NC(=O)c1ccccc1 (centres undefined) | -0.491% (inactive)
COc1ccccc1CCNC(=O)C(=O)NCCC1CCCCN1S(=O)(=O)c1cccs1 (centres undefined) | -12.1% (inactive)
CCCCc1nc2cc(C(=O)NCCc3cnn(C)c3)ccc2o1 | 249% (inactive)
COc1ccc(CCNC(=O)C(=O)NCC2OCCN2S(=O)(=O)c2ccc(OC)c(C)c2)cc1 (centres undefined) | 0.71% (inactive)
COC(=O)c1ccc(COc2cc([N+](=O)[O-])cc3cccnc23)cc1 | -14.7% (inactive)
COC(=O)c1cc2nc(-c3ccccc3)cc(C(F)(F)F)n2n1 | 295% (active)
COc1ccc(Cl)cc1NC(=O)Cn1nc(-c2ccc(C)cc2)n(C)c1=S | 283% (inactive)
COc1cc(-c2nc(S(=O)(=O)c3ccc(Cl)cc3)c(N(C)C)o2)cc(OC)c1OC | 9.48% (inactive)
COc1ccc(CCNC(=O)CC2SC(=Nc3cc(C)cc(C)c3)NC2=O)cc1OC (centres undefined) | 308% (inactive)
COc1cccc(NC(=O)c2nn(C34CC5CC(CC(C5)C3)C4)cc2[N+](=O)[O-])c1 | 384% (active)
COc1ccc(Cc2nnc(SCC(=O)Nc3ccc(C)c(Cl)c3)[nH]c2=O)cc1 | 60.7% (inactive)
CN1CCN(C(=O)c2ccc(-c3ccc(Br)cc3)o2)CC1 | 14% (inactive)
COC(=O)c1ccc(OC(=O)c2nn(C)cc2Cl)c(OC)c1 | -16.8% (inactive)
Cc1cc(Nc2ccc(C(=O)N3CCCCC3)cc2)c2cccc(C)c2n1 | 397% (inactive)
O=C(Nc1ccccn1)C1CCN(S(=O)(=O)c2ccc3c(c2)OCCO3)CC1 | -4.76% (inactive)

SMILES | growth rescue
Cc1cccc(C(=O)N[C@H](C(=O)NCc2cccs2)C(C)C)c1 | 14.3% (inactive)
Cc1ccc(S(=O)(=O)N(C)C)cc1NC(=O)COC(=O)c1c(C)noc1C | 358% (active)
Cc1cc(C)c2c(Cn3ccnc3)cc(=O)oc2c1 | 620% (active)
O=C(Nc1ccc(-n2ccnc2P(=O)(O)c2ccccc2)cc1)c1ccccc1Br | 46.7% (inactive)
Cc1ccc(C)c(OCCC(=O)OCC(=O)c2ccc3c(c2)NC(=O)CO3)c1 | 0.132% (inactive)
O=C(Nc1ccccc1N1CCCC1)c1ccc2ccccc2c1 | -24.5% (inactive)
Cc1cccc(NC(=O)CN2CCN(C(=O)C3CCN(C(=O)/C=C/c4ccccc4)CC3)CC2)c1C | -7.86% (inactive)
CC(C)Oc1ccc(Oc2ccc(C(F)(F)F)cn2)cc1 | 21.9% (inactive)
Cc1cccc(N2CCN(S(=O)(=O)c3ccc4[nH]c(=O)c(=O)[nH]c4c3)CC2C)c1 (centres undefined) | 2.34% (inactive)
Cc1cccc(OCC(=O)NCCNC(=O)c2cccnc2)c1 | 220% (inactive)
CSc1nc(N(C)NC(=O)c2cccc(C)c2)c2ccccc2n1 | -1.55% (inactive)
O=C(NCC1CCCO1)c1cc2c(s1)CCCC2 (centres undefined) | -9.49% (inactive)
Cc1ccc(NC(=O)[C@H](Cc2ccccc2)NC(=O)C2CCNCC2)cc1 | 2.72% (inactive)
N#Cc1c(-c2ccccc2)nc(SCc2ccc([N+](=O)[O-])cc2)[nH]c1=O | 10.6% (inactive)
CCOc1ccc(-c2cn(S(=O)(=O)c3cccc4nsnc34)nc2N)cc1 | 8.29% (inactive)
CN(CCc1ccccc1)c1ccc([N+](=O)[O-])cn1 | 9.85% (inactive)
COc1ccc(Cl)cc1NC(=O)CNc1ccccc1F | 0.922% (inactive)
O=C(CN1C(=O)/C(=C\c2ccc(C(F)(F)F)cc2)Sc2ccccc21)NCc1ccco1 | 963% (active)
COc1ccccc1CNC(=O)COC(=O)CNS(=O)(=O)c1ccc(NC(C)=O)cc1 | -0.994% (inactive)
Cn1c(C(=O)NCCCN2CCN(c3cccc(Cl)c3)CC2)cc2c(=O)n(C)c3ccccc3c21 | -12.4% (inactive)

SMILES | growth rescue
Cc1ccc2nc(-c3ccc(Br)cc3)cn2c1 | -0.961% (inactive)
Cc1cc(C)n(CCC(=O)N2CCN(S(=O)(=O)c3ccc(C)c(C)c3)CC2)n1 | 315% (active)
CCOC(=O)C1=C(C)NC(C)=C(C(=O)OCC)C1C1=COCCO1 | -16.1% (inactive)
CN(CC(=O)NCc1cccnc1)S(=O)(=O)c1cc(Cl)ccc1Cl | 249% (inactive)
COc1ccc(C(=O)NCC2CCCN2S(=O)(=O)c2cccs2)cc1OC (centres undefined) | 134% (inactive)
CC1(C)Cc2c(sc(NC(=O)C(=O)NCC3CCCO3)c2C(=O)O)CO1 (centres undefined) | -46.3% (inactive)
CCCCN(C(=O)c1nn(C)c(=O)c2ccccc12)c1c(N)n(CCC)c(=O)[nH]c1=O | -14.8% (inactive)
Cn1c(C(=O)NCCc2ccsc2)cc2c(=O)n(C)c3ccccc3c21 | 385% (active)
Cc1cc(OC(C)C(=O)Nc2ccc(S(=O)(=O)Nc3onc(C)c3C)cc2)cc(C)c1Cl (centres undefined) | -7.5% (inactive)
CCOc1cc2[nH]c(=S)n(Cc3ccc(C(=O)N4CCN(C)CC4)cc3)c(=O)c2cc1OCC | -1.75% (inactive)
O=C(Cn1ccc2cc(S(=O)(=O)N3CCCC3)ccc21)NCc1ccccc1 | -15.1% (inactive)
COC(=O)CCCC1=CC2=CC(=O)C(C)(OC(=O)c3cccs3)C(=O)C2=CN1CC(C)C (centres undefined) | 13.6% (inactive)
CC(C)(C)c1nnc(N/N=C/c2ccc(O)cc2)n(N)c1=O | -10.1% (inactive)
Cc1sc2nc(CSCC(=O)NC3CCCCC3)[nH]c(=O)c2c1C | 345% (active)
Cc1cccc(N(C(=O)c2ccc(CN3CCOCC3)o2)C(C(=O)NC2CCCCC2)c2ccc(F)cc2)c1 (centres undefined) | 647% (active)
COc1cc(OC)cc(C(=O)Nc2nnc(SCC(=O)NCC3CCCO3)s2)c1 (centres undefined) | -5.99% (inactive)
COc1cc(C(=O)OCC(=O)NC(C)CCc2ccccc2)cc(OC)c1OC (centres undefined) | 788% (active)
O=C(COC(=O)c1ccc(F)cc1)NCCCc1ccccc1 | -3.97% (inactive)
COc1ccc(OC)c(NC(=O)c2ccc3c(c2)C(=O)N(c2ccc(OC(C)=O)cc2)C3=O)c1 | -1.05% (inactive)
